Laboratory results reported in PubChem BioAssay AID687001 (Broad Institute, 2013).
Measured potencies and affinities stand elsewhere. The source made the active and inactive calls.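 How the source made its calls: active means signal-lowering compounds whose fitted half-maximal concentration is at or below twice the top tested dose in every run; inconclusive means runs disagree, flat 30 to 70% inhibition, or poor curve fit; inactive means the rest.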

biological target: Protein S100-A4 (Homo sapiens) (UniProt P26447); experiment: human S100A4 peptide interaction inhibition curves – biochemical, fluorescence polarization, cherry-picked hits, dose response (AID 687001); conditions: FP, S100A4/TAMRA-myosin IIA peptide binding; series mostly up to 11 µM; activity change, negative = inhibition: at the top concentration;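 further: 0% = DMSO neutral control wells and -100% = TFP positive control wells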
Sequence (P26447 whole entry, looked up): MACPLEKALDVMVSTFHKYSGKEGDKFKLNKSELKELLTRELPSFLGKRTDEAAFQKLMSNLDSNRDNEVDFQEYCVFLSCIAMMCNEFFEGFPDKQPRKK

Activity change, negative = inhibition, inactive:
Cc1ccc(S(=O)(=O)N2CCOCC2)cc1NC(=O)COC(=O)Cc1cccs1 -1.47%
CC(C)NC(=O)N(C)C[C@@H]1Oc2c(NC(=O)Nc3cccc4ccccc34)cccc2C(=O)N([C@H](C)CO)C[C@H]1C -3.24%
Cc1cc2cc(CNC(=O)c3ccc(S(=O)(=O)N4CCCC4)cc3)ccc2n1C 4.75%
COc1ccc(CCN2CC(C(=O)NCCN3CCNC3=O)CCC2=O)cc1 (centres undefined) 0.556%
C[C@@H]1CN([C@@H](C)CO)C(=O)CCCn2cc(nn2)CO[C@H]1CN(C)S(=O)(=O)c1ccc(Oc2ccccc2)cc1 6.47%
CO[C@H]1CC[C@H]2CCOc3c(C#N)cccc3C(=O)N(C)C[C@H](c3ccccc3)CC(=O)N(C)C[C@H]1O2 1.71%
Cc1ccc(S(=O)(=O)NCCC(=O)NCc2ccccn2)cc1 2.35%
COc1cc2c3nnc(-c4ccc(F)cc4)c-3cn(Cc3ccc(C)cc3)c2cc1OC -30.6%
C[C@@H]1CN([C@H](C)CO)C(=O)Cc2cc(NC(=O)Nc3ccc(C(F)(F)F)cc3)ccc2O[C@H]1CN(C)Cc1ccc2c(c1)OCO2 0.732%
COc1ccc(OC)c(S(=O)(=O)NCC(c2ccco2)N2CCc3ccccc32)c1 (centres undefined) -4.99%
O=C(/C=C/c1cccc(Cl)c1)NCCCN1CCOCC1 -0.231%
CN1CCN(C(=O)C[C@@H]2C=C[C@@H](NS(=O)(=O)c3cccc(F)c3)[C@@H](CO)O2)CC1 -1.92%
CCCC(=O)Nc1ccc2c(c1)C(=O)N(C)C[C@H](OC)[C@H](C)CN(Cc1ccccc1)[C@H](C)CO2 4.6%
COCC(=O)N1CC2(CCN(Cc3ccccc3Cl)CC2)c2c([nH]c3cc(OC)ccc23)[C@H]1CO 7.56%
N#Cc1ccc(-c2ccc([C@@H]3[C@@H](CO)N4C(=O)CN(C(=O)C5CC5)C[C@H]34)cc2)cc1 2.66%
C[C@@H]1CN([C@H](C)CO)C(=O)c2cc(NS(=O)(=O)c3ccc(Cl)cc3)ccc2O[C@@H](C)CCCCO[C@H]1CN(C)Cc1ccc(Cl)c(Cl)c1 12.6%
Cc1ccnc(NC(=O)C(C)N2C(=O)c3ccccc3S2(=O)=O)c1 (centres undefined) -1.79%
CCOc1ccc(C2C(C(=O)c3ccco3)=C(O)C(=O)N2CCN2CCOCC2)cc1OCC (centres undefined) 3.37%
C[C@H](CO)N1C[C@H](C)[C@@H](CN(C)Cc2cccc(F)c2)Oc2ncc(C#C[C@@H](C)O)cc2C1=O 1.72% [at 10 µM]
COc1ccc(CNC(=O)CNC(=O)[C@@H]2Cc3ccccc3CN2)cc1 -1.67%
O=S(=O)(CCS(=O)(=O)c1ccccc1)c1ccccc1 -3.72%
CCC(=O)Nc1ccc2c(c1)OC[C@H](C)N(Cc1ccccc1C(=O)O)C[C@H](C)[C@@H](OC)CN(C)C2=O -3.14%
O=C(OCC(=O)N1CCCC1=O)c1ccc(Cl)cc1[N+](=O)[O-] 0.43%
Cc1ccc(CN2C(=O)CSc3ccc(C(=O)NC4CC4)cc32)cc1 -4.95%
COc1cccc(-c2ccc([C@H]3[C@H](CO)N4CCCCN(CC5CC5)C[C@@H]34)cc2)c1 7.26%
Cc1cc2cc(CNC(=O)Nc3cccc(Cl)c3)ccc2n1C -16.4%
OC(CNC1CCCCCC1)COc1cccc2ccccc12 (centres undefined) -4.69%
O=C(CC(F)(F)F)N1C[C@@H]2[C@H](c3ccccc31)[C@@H](CO)N2CC1CCOCC1 3.09%
COCCCN1CC(=O)N2C(c3ccccc3)c3[nH]c4ccccc4c3C[C@H]2C1=O (some centres undefined) -3.16%
COc1ccc(CNC(=O)c2cc(S(=O)(=O)N3CCCCC3)ccc2Cl)cc1OC -1.49%
CC(NC(=O)C(=O)NCc1cccs1)c1ccccc1 (centres undefined) -3.94%
O=C(/C=C/c1cc(Br)ccc1F)OCC(=O)N1CCOCC1 -5.43%
Cc1ccc([N+](=O)[O-])cc1N=Nc1c(C)[nH]n(C(N)=S)c1=O -7.89%
C[C@@H]1CCCCO[C@@H](CN(C)C(=O)Nc2cccc3ccccc23)[C@H](C)CN([C@@H](C)CO)C(=O)c2cc(NC(=O)C3CCCCC3)ccc2O1 17.6%
O=C(COC(=O)/C=C/c1ccc(Br)o1)Nc1ccc2[nH]c(=O)[nH]c2c1 1.75%
CC(C)NC(=O)N(C)C[C@H]1Oc2ccc(NS(=O)(=O)c3ccc(F)cc3)cc2C(=O)N([C@H](C)CO)C[C@@H]1C -5.89%
Cc1oc(-c2ccccc2Cl)nc1CSCC(=O)O 6.41%
CCOC1=C2[C@H](c3ccccc3)N(S(=O)(=O)c3ccc(C)cc3)C(C(C)(C)C)[C@H]2C(C#N)(C#N)C(C#N)(C#N)C1 (some centres undefined) 2.74%
C[C@H]1CCCCO[C@H](CN(C)S(=O)(=O)c2ccc(F)cc2)[C@@H](C)CN([C@@H](C)CO)C(=O)c2cc(NS(=O)(=O)c3ccccc3)ccc2O1 25.8%
